Structures are written as SMILES. Among all 65,000 compounds or so, about 2,100 (3.2%) showed an effect of 50% or more. The median lay at about -52%. The entries come from a sample that favours strong results as a whole.

For this assay, the system named is Plasmodium falciparum. The experiment in a line: Screen against P. falciparum Asexual Blood Stage (ABS), at 5uM. It is filed as functional, Dd2. To be noted: tested at 5 uM.
For `CCc1noc(CN2CCN(C(=O)Cc3ccc(F)cc3)CC2)n1`, the INHIBITION is listed as -9.72%.

Consider `CC(C)(C)c1nc(CNC2CCCN(c3cccnn3)C2)no1` (stereo not drawn), for which the INHIBITION is recorded as 83%.

For `CC(Cc1c(F)cccc1F)NC(=O)NCc1ncnn1C` (stereo not drawn), the INHIBITION is listed as -43.1%. Next, `CN1CCC(N2CCN3C(=O)NC[C@H]3C2)CC1`: -11%; `O=C(c1onc2ccccc12)N1CCC2(CCCNC2)C1` (stereo not drawn): -59.1%; `Fc1ccc2c(c1)C1(CCNCC1)CC2NC1CC1` (stereo not drawn): 83%.

Regarding `CCN1CCN(C(=O)COc2ccc(CN(C)S(C)(=O)=O)cc2)CC1`, the INHIBITION was 3.25%. The value for `CCc1noc(CC)c1CC(=O)N1CCCC(N2CCCCC2)C1` (stereo not drawn) was -22.8%; that for `Cc1cccnc1CC(C)NC1Cc2ccccc2C1` (stereo not drawn) was 89.2%. Next, `Clc1cc(N2CCN3CCCCC3C2)nc2[nH]ccc12` (stereo not drawn): 42.6%.

For `CCc1cnc(N)nc1NCCCn1cc(Cl)cn1`, the INHIBITION is reported as 84.5%. Next, `c1ccc2nc(CN3CCCC3c3noc(C4CC4)n3)ccc2c1` (stereo not drawn): 72.7%; `CCc1nc(-c2ccc(NC(=O)N3CCC4(CC3)OCCO4)cc2)no1`: 30.5%. The value for `COc1ccc(CN2C[C@H]3C[C@H](CN(C)C)O[C@H]3C2)cc1` was 79.6%; that for `CC(C)N1CCCC(Cc2nccnc2Cl)C1` (stereo not drawn) was -59.8%.

For the molecule `c1ccc(CN2CCN3C[C@H](Oc4cccnc4)C[C@H]3C2)nc1`, the INHIBITION is recorded as -10.5%. Next, `Cc1ccc(N2CCO[C@H]3CN(Cc4ccncc4)C[C@H]32)nn1`: -111%; `CC(C)=CCN1C[C@@H]2CC[C@H]1CN(Cc1cc(=O)[nH]c(=O)[nH]1)C2`: 4.88%. The value for `CN(C)C(=O)COC[C@@]12CCC[C@@H]1CNC2` was -23.4%; that for `Fc1ccccc1CO[C@@H]1C[C@H]2CN(c3ncccn3)CCN2C1` was -67.9%; that for `CN1CCC(O)(CNCc2ccc(F)c(C(F)(F)F)c2)CC1` was 83.3%. The value for `CC[C@H]1CN2CC[C@H]1C[C@@H]2CNC(=O)Nc1cccc(C(F)(F)F)c1` was -88.1%. As to `c1cncc(COC[C@@H]2CCC[C@@]23CNCCO3)c1`, the INHIBITION turned out to be 23.4%. For the molecule `Cc1noc(C)c1CN1CC[C@H]2O[C@@H](C(=O)N3CCCC3)CC[C@H]21`, the INHIBITION was -58.1%. Next, `Cc1oncc1C(=O)N[C@@H]1CN(CC2CC2)C[C@@H]2CCCO[C@@H]21`: -164%; `COc1cccc(CNC(C)C)c1OCc1ccc(C)cc1`: 73.7%; `CN1CCC(N(C)C[C@H]2CC[C@@H](Cc3ccc4occc4c3)O2)CC1`: 85.8%. Take `c1ccc(N2CCCC3(CCN(Cc4ccsc4)C3)C2)nc1` (stereo not drawn): the INHIBITION is given as 82.6%. Next, `Cc1ccc([C@]2(O)CC[C@H]3CN(Cc4ccncc4)C[C@H]32)nc1`: -23.8%; `CNc1cc(C)nc(N2Cc3cnn(Cc4ccc(F)cc4)c3C2)n1`: 91.9%.

As for `CN1CCN(Cc2ccoc2)Cc2cccnc21`, the INHIBITION is on record as -116%. Next, `CC(C)CN1CCCC2(CCN(c3ccc(C#N)cn3)C2)C1` (stereo not drawn): 9.73%; `CCc1[nH]c2c(CNc3nccc(N)n3)cc(C)cc2c1C`: 90.9%. The value for `CCN(CC)C(=O)C1CCC2(CCNCC2)O1` (stereo not drawn) was -55.8%; that for `CCc1ocnc1C(=O)N1CCC2(CC1)OCC(C)O2` (stereo not drawn) was -79.3%; that for `CC(Nc1nc(-c2ccccc2)nc2c1CCNCC2)c1cccnc1` (stereo not drawn) was 90.9%. The value for `CSCc1cc(F)ccc1CNCc1cccc(O)c1` was 72.6%; that for `CC(C)N1CCC(N(C)c2ccnc(N(C)C)n2)CC1` was 39.1%; that for `CC(C)CN1C[C@@H]2C[C@H](C(=O)Nc3cccnc3)[C@H](C1)O2` was -48.5%. As to `Cc1nc(CN2CCOC3(CCCC3)C2)no1`, the INHIBITION is -138%. Take `c1ccc(-c2cc(CN3C[C@H]4CC[C@H]3C4)on2)cc1`: the INHIBITION is recorded as 5.39%. Next, `c1cnn(CC2CCN(c3nc(C4CC4)nc4c3CCNCC4)CC2)c1`: 91%. Next, `CC(C)(C)n1cc(C2=CCN(CCc3ccccc3)CC2)cn1`: 68%.

With `Cc1ncc(CN2C[C@H]3CC(OCc4ccccc4)C[C@H]3C2)cn1` (stereo partly drawn), the INHIBITION was -74.6%. The value for `c1cc(CN2CCOCC3(CCNCC3)C2)ccn1` was -114%. The value for `Cn1cncc1CN1C[C@@H]2OCCN(c3ncccn3)[C@@H]2C1` was -99.1%; that for `CC(=O)NC[C@H]1C[C@@H]2CCN1C[C@@H]2c1cc(-c2cccs2)nn1C` was -50.5%; that for `CN1CCN([C@H]2COC[C@@H]3CN(Cc4cccnc4)C[C@@H]32)CC1` was -11.2%. Turning to `c1ccc(C[C@H]2CN(C3CCOCC3)CC[C@H]2OCC2CC2)cc1`, the INHIBITION came to 74.9%. Next, `Cc1cc(CN2C[C@@H]3COC[C@]3(CNC(=O)N3CCCC3)C2)no1`: -22.5%; `C=Cc1cccc(CN2C[C@@H](CN(C)CC)[C@@H](CO)C2)c1`: 87.6%. Next, `Cc1cccc(CN2CCCC[C@H]3CN(c4ncccn4)C[C@H]32)c1`: -35.2%; `CC(C)=CCN1CCN(C(=O)COc2ccccc2)[C@H]2CS(=O)(=O)C[C@H]21`: -73.8%.

The record behind these values is ChEMBL document CHEMBL4513216, “Probing the Open Global Health Chemical Diversity Library for Multistage-Active Starting Points for Next-Generation Antimalarials” (ACS Infect Dis, 2020).
